Reference: PubChem BioAssay (NCATS)
Records with an inconclusive call do not appear. Active and inactive are the calls of the source. Unless noted, the call rests on the fitted dose curve.

Tests used:
[1] = target: Lysosomal acid glucosylceramidase (Homo sapiens) (UniProt P04062); assay: Glucocerebrosidase-p2 (AID 348; in the data active means potency below about 10 µM; further: potency means the concentration at half of the fitted maximal effect); conditions: purified GBA, blue fluorogenic substrate, 40 min
Chain of Lysosomal acid glucosylceramidase (Homo sapiens) (P04062 whole entry, looked up): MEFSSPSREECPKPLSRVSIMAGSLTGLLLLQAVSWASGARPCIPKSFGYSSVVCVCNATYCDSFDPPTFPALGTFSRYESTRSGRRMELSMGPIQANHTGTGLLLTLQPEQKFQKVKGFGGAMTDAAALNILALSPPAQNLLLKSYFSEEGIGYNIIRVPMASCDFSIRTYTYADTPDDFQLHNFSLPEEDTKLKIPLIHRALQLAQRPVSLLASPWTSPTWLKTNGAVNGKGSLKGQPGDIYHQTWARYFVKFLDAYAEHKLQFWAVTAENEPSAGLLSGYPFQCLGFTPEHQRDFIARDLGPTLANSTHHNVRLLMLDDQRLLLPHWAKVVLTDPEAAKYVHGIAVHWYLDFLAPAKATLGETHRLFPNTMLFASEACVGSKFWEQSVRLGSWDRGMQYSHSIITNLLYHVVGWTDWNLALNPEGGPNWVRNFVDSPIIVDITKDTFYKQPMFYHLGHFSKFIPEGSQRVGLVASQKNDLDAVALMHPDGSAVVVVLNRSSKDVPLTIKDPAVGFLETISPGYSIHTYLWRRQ
Method in brief: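 Compounds titrated from 0.6 nM upwards against 0.2 nM enzyme in pH 5.9 citric acid/KH2PO4, taurocholate, tween-20; blue fluorogenic substrate 80 uM, 40 min room temperature, stopped and read Ex 365/Em 440 for AC50.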

[2] = AP1 Signaling Pathway (AID 357; active means well fitted curve in either direction with a large enough effect, not every such curve was filed as active;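 further: ME-180 reporter cells stimulated with EGF at its EC50 level; on the % scale 0 is the no-effect control and ±100 the full control effect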); conditions: ME-180 AP-1-bla reporter, EGF-induced, beta-lactamase ratio, 5 h; at 7.69 µM (top of the series) unless noted
Method in brief: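 Modulation of EGF-driven AP-1 transcription was assessed with a beta-lactamase reporter in ME-180 cells. Compound and EC50 EGF were co-incubated 5 hours at 37 °C before 2.5-hour CCF4 loading at room temperature and dual-emission reading.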

[3] = target: Cytochrome P450 1A2 (Homo sapiens) (UniProt P05177); assay: p450-cyp1a2 (AID 410); conditions: recombinant CYP1A2, luciferin-ME demethylation, luminescence; series mostly up to 57 µM; further: potency means the concentration at half of the fitted maximal effect;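 on activity change, negative = inhibition: -100% = full effect of reference inhibitor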
Chain of Cytochrome P450 1A2 (Homo sapiens) (P05177 whole entry, looked up): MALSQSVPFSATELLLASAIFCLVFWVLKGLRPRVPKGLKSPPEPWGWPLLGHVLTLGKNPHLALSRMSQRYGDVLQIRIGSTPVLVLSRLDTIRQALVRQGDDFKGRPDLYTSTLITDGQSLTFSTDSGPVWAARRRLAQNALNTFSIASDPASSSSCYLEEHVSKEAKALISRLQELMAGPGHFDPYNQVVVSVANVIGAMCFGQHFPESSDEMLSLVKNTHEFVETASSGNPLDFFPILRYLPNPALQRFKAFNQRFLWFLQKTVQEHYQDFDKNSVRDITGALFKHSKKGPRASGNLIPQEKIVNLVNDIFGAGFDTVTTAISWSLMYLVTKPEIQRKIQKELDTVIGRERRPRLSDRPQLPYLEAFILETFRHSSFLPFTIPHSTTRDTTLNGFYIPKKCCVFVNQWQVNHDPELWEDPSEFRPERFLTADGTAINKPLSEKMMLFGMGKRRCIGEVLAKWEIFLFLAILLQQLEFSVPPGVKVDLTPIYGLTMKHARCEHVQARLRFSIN
Method in brief: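 Inhibition was calculated relative to 57 uM furafylline (full inhibition). The reaction used human CYP1A2 at 20nM with Luciferin-ME at its Km, 100uM, driven by an NADPH-regenerating system for 60 min at room temperature.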

[4] = Stat Signaling Pathway (AID 446; active means well fitted curve in either direction with a large enough effect, not every such curve was filed as active;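 further: ME-180 cervical cancer cells given 40 pM IL-6 alongside compound; SIE-controlled beta-lactamase reporter measured as 460/530 nm FRET emission ratio; on the % scale 0 is the no-effect control and ±100 the full control effect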); conditions: ME-180 SIE beta-lactamase reporter, IL-6 stimulated, 5 h; at 7.69 µM (top of the series) unless noted
Method in brief: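 ME-180 cells carrying a SIE-driven beta-lactamase reporter are stimulated with 40 pM IL-6 for 5 h at 37C in the presence of compound. The 460/530 nm FRET substrate ratio is read after 2.5 h at RT. Data are normalised to 300 pM IL-6 and to 125 nM JAK inhibitor controls.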

[5] = target: Glucocorticoid receptor (Homo sapiens) (UniProt P04150); assay: GR-EFC Redistribution (AID 451); conditions: CHO-K1 GR-EFC translocation, beta-gal luminescence, 2 h; further: potency means the concentration at half of the fitted maximal effect
Chain of Glucocorticoid receptor (Homo sapiens) (P04150 whole entry, looked up, the tested form may be a part): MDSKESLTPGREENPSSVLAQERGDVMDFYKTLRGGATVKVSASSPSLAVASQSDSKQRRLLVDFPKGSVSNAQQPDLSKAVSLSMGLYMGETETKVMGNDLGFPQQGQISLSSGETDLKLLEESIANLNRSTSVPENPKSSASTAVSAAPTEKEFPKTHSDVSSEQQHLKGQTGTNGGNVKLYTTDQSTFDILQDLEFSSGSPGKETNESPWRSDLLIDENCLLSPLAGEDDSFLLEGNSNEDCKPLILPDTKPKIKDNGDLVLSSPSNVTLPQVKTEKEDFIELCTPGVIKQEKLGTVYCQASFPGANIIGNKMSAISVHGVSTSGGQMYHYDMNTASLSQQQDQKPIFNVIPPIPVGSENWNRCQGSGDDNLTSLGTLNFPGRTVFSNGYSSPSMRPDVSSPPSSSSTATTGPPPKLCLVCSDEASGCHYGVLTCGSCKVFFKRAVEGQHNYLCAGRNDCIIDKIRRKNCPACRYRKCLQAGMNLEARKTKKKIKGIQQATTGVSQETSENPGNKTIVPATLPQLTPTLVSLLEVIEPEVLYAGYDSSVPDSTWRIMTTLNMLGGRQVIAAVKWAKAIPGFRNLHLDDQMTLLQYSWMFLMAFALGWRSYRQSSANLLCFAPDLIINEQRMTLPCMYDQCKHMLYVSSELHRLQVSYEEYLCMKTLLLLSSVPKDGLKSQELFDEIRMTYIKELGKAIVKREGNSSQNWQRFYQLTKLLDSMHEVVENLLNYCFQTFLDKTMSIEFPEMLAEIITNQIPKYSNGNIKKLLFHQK
Method in brief: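 CHO-K1 cells expressing nuclear EA and GR-ED fragments of b-gal; compounds titrated up to 46 uM final, 2 h at 37 C. GR nuclear translocation read as complemented b-gal luminescence after 1 h RT detection.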

[6] = target: Mitogen-activated protein kinase 10 (Mus musculus) (UniProt Q61831); assay: JNK3 AlphaScreen Assay (AID 530; active means well fitted curve in either direction with a large enough effect, not every such curve was filed as active;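 further: kinase came from lysate of stimulated human HepG2 cells; signal reports phosphorylation of biotinylated GST-cJun 1-79 at Ser73 with 10 µM ATP; on the % scale 0 is the no-effect control and ±100 the full control effect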); conditions: JNK3 lysate, c-Jun phosphorylation; series mostly up to 57.1 µM
Method in brief: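 qHTS format: compounds tested as titrations against IL-1beta/TNF-alpha-activated HepG2 lysate JNK3 with biotin-GST-cJun substrate and 10 uM ATP at room temperature. Loss of anti-phospho-cJun AlphaScreen signal indicates inhibition.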

[7] = target: 3',5'-cyclic-AMP phosphodiesterase 4B (Homo sapiens) (UniProt Q07343); assay: qHTS Assay for Inhibitors of PDE-IV (AID 607; active means well fitted activation curve with a large enough effect in the main read-out, with a control signal flat, not every such curve was filed as active; further: % of control where 0% means no effect); conditions: HEK293 ACTOne CNG channel cells, membrane potential fluorescence; series mostly up to 22.9 µM
Chain of 3',5'-cyclic-AMP phosphodiesterase 4B (Homo sapiens) (Q07343 whole entry, looked up): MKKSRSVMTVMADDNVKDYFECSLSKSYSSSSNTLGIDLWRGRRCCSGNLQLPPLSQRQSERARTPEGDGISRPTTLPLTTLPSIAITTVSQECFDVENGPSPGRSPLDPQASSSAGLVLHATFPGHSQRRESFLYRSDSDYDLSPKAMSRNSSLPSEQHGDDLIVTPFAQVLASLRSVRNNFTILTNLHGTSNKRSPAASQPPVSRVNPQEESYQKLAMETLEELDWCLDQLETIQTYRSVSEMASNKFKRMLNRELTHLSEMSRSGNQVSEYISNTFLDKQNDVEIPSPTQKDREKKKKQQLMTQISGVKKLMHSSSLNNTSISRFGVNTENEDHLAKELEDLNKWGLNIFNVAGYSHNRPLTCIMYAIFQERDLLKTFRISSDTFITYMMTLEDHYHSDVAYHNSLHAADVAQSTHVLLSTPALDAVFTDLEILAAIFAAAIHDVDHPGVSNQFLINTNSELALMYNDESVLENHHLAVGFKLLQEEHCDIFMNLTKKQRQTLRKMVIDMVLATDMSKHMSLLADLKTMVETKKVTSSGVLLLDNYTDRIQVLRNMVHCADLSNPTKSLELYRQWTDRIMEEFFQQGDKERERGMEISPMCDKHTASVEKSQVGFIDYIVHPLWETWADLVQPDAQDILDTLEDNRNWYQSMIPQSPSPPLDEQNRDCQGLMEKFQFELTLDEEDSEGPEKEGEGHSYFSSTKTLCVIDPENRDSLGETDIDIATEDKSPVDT
Method in brief: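 HEK293 ACTOne cells with CNG channel (1000/well), endogenous PDE4; membrane potential dye, compounds up to 22.9 uM final. Fluorescence Ex 535/Em 590; RO 20-1724 (100 uM final) as reference.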

[8] = target: Cytochrome P450 3A4 (Homo sapiens) (UniProt P08684); assay: qHTS Assay for Inhibitors and Substrates of Cytochrome P450 3A4 (AID 884; active means well fitted curve in the direction sought with a large enough effect; an effect the other way counts as inactive or inconclusive; further: nearly all actives have a fitted effect of over 50% in size; further: potency means the concentration at half of the fitted maximal effect); conditions: recombinant CYP3A4, Luciferin-PPXE luminescence; series mostly up to 57.1 µM
Chain of Cytochrome P450 3A4 (Homo sapiens) (P08684 whole entry, looked up): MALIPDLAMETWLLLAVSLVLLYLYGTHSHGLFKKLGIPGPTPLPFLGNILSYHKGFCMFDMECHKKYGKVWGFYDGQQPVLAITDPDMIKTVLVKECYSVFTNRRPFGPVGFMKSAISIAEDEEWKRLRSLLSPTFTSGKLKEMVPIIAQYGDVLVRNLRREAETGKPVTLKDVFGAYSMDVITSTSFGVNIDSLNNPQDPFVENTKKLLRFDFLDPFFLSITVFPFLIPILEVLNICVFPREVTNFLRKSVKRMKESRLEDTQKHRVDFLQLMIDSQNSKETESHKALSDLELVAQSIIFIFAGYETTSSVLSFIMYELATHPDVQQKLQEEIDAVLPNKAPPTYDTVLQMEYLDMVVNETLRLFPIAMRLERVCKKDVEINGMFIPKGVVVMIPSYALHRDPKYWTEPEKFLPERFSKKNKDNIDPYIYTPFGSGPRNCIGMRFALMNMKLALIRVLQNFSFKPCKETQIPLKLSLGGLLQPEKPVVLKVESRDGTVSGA
Method in brief: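 20 nM human CYP3A4 with 25 uM Luciferin-PPXE (at KM) in 200 mM KPO4, preincubated 10 min with compound; NADPH regeneration started a 60 min RT reaction. Luciferin detected by luminescence, normalized to 57 uM ketoconazole as full inhibition.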

[9] = target: Cytochrome P450 3A4 (Homo sapiens) (UniProt P08684); assay: qHTS Assay for Activators of Cytochrome P450 3A4 (AID 885; active means well fitted curve in the direction sought with a large enough effect; an effect the other way counts as inactive or inconclusive; further: nearly all actives have a fitted effect of over 65% in size; further: potency means the concentration at half of the fitted maximal effect); conditions: recombinant CYP3A4, Luciferin-PPXE luminescence, 60 min; series mostly up to 57.1 µM
Method in brief: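 Human CYP3A4 (20 nM) with Luciferin-PPXE at 25 uM (its KM) in 200 mM KPO4; 10 min compound preincubation, then NADPH regeneration and 60 min reaction at RT. Luciferin read by luminescence; normalized to 57 uM ketoconazole full inhibition.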

[10] = qHTS Assay for Lipid Storage Modulators (AID 1519); conditions: Drosophila S3 cells, BODIPY lipid droplet/cell ratio, laser cytometry, cells loaded with oleic acid; for activity change, negative = inhibition: at 57.5 µM (top of the series)
Method in brief: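 Cells seeded at 5,000 per well were treated with compounds over a concentration series and loaded with oleic acid (400 uM, as added). Lipid droplet fluorescence (488 nm excitation, 500-530 nm channel) was read by laser-scanning cytometry and normalized to 20 uM Triacsin C.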

[11] = Primary qHTS for small molecule stabilizers of the endoplasmic reticulum resident proteome: Secreted ER Calcium Modulated Protein (SERCaMP) assay (AID 1508630; active means well fitted curve in the direction sought with a large enough effect; an effect the other way counts as inactive or inconclusive; further: on the % scale 0 is the no-effect control and ±100 the full control effect); conditions: SH-SY5Y GLuc-SERCaMP (Gaussia luciferase released on ER calcium loss) secretion, thapsigargin, luminescence; series mostly up to 38.4 µM
Method in brief: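 GLuc-SERCaMP-expressing SH-SY5Y cells, pretreated 16 h with compound, are challenged with thapsigargin to empty ER calcium stores; after 4 h, coelenterazine is added directly to the medium and luminescence is imaged.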

[12] = target: Cytochrome P450 2D6 (Homo sapiens) (UniProt P10635); assay: qHTS Assay for Inhibitors and Substrates of Cytochrome P450 2D6 (AID 891; active means well fitted curve in the direction sought with a large enough effect; an effect the other way counts as inactive or inconclusive; further: potency means the concentration at half of the fitted maximal effect; nearly all actives have a fitted effect of over 60% in size); conditions: recombinant CYP2D6, luciferin-ME EGE luminescence; series mostly up to 57.1 µM
Chain of Cytochrome P450 2D6 (Homo sapiens) (P10635 whole entry, looked up): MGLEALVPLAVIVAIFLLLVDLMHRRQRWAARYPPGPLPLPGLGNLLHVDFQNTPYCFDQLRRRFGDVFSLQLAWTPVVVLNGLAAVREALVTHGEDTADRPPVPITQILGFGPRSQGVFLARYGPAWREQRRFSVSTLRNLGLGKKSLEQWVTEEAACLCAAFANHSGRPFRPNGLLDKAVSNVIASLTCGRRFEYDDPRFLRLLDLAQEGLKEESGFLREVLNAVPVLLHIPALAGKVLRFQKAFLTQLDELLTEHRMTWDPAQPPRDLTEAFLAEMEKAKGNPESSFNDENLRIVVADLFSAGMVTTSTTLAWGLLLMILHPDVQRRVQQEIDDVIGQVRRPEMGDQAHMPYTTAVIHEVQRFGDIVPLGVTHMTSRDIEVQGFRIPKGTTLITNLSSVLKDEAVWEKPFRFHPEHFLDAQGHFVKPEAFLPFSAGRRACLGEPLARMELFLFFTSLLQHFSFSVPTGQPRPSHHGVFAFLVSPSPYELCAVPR
Method in brief: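 Human CYP2D6 (5 nM) with 30 uM Luciferin-ME EGE (at Km) in 100 mM KPO4, compound preincubated 10 min, then NADPH regeneration system for 60 min at room temperature. Luciferin read by luminescence; normalized to 1.43 uM quinidine.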

[13] = qHTS Assay for Identification of Small Molecule Agonists for Hypoxia Response Element Signaling Pathway (AID 914; active means well fitted activation curve with a large enough effect in the signal ratio, with a control signal flat, not every such curve was filed as active; the % refers to the signal ratio; further: % of control where 0% means no effect); conditions: ME-180 (cervical carcinoma) HRE-bla reporter, beta-lactamase ratio, CoCl2, 17 h; activation: stronger effect = higher value
Method in brief: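 Compounds in a titration series were added to ME-180 reporter cells alongside an EC50 level of CoCl2. After 17 hours, beta-lactamase activity was read as the 460nm/530nm emission ratio of CCF4, giving AC50 values.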

[14] = measured here: cell count channel max response
[15] = measured here: lipid channel max response

Row | Compound | Potency [1] | activity change, negative = inhibition [2] | Potency [3] | activity, negative = inhibition [4] | Potency [5] | Potency [6] | Potency [7] | Potency [8] | Potency [9] | activity change, negative = inhibition [10] | max response [10, 14] [%] | max response [10, 15] [%] | outcome [11] | Potency [12] | activation [13]
1 | Cn1cccc1C(=O)N1CCC2(CC1)CCN(C(c1ccccc1)c1ccccc1)CC2 | > 11.4 µM (inactive) | -3.6% (inactive) | 5.01 µM (active) | -4.66% (inactive) | > 46 µM (inactive) | inactive | inactive | inactive | 15.8 µM (active) | -19.5% (inactive) | 11.8 | -8.47 | inactive |  | 
2 | c1ccc(C(c2ccccc2)N2CC[C@@]3(CCCNC3)C2)cc1 | > 11.4 µM (inactive) | 0.329% (inactive) | inactive | 8.51% (inactive) | > 46 µM (inactive) | inactive | inactive | 7.94 µM (active) | inactive | -9.5% (inactive) | 4.5 | -6.03 | inactive |  | 
3 | N#Cc1cccc(NC(=O)N2CCC3(CC2)CCN(C(=O)c2cccc(F)c2)CC3)c1 | > 11.4 µM (inactive) | -11.8% (inactive) | inactive | -7.8% (inactive) | > 46 µM (inactive) | inactive | inactive | inactive | 7.94 µM (active) | 5.01% (inactive) | 6.66 | 13.2 | inactive |  | 
4 | CC(C)CN1CCCC2(CCN(C(=O)c3cccn3C)CC2)C1 | > 11.4 µM (inactive) | -3.67% (inactive) | inactive | 12.4% (inactive) | > 46 µM (inactive) | inactive | inactive |  | inactive | 6.1% (inactive) | 16.8 | 26.5 | inactive |  | 
5 | c1ccc(-c2cccc(N3CCC4(CCNCC4)CC3)c2)cc1 | > 11.4 µM (inactive) | -2.96% (inactive) | 15.8 µM (active) | -2.71% (inactive) | > 46 µM (inactive) | inactive | inactive |  | inactive | 2.27% (inactive) | -17 | -12.4 | inactive |  | 
6 | COc1ccccc1CN1CCCC2(CCN(C(=O)c3ccncc3)CC2)C1 | > 11.4 µM (inactive) | -0.588% (inactive) | 20 µM (active) | 1.91% (inactive) | > 46 µM (inactive) | inactive | inactive | 6.31 µM (active) | inactive | 1.58% (inactive) | 5.27 | 9.4 | inactive | 3.16 µM (active) | 3.13% (inactive)
7 | O=C(c1ccco1)N1CCC2(CCN(Cc3nccs3)CC2)CC1 | > 11.4 µM (inactive) | 5.22% (inactive) | inactive | 4.68% (inactive) | > 46 µM (inactive) | inactive | inactive | inactive |  | 1% (inactive) | 8.57 | 12.6 | inactive |  | -9.81% (inactive)
8 | O=C(c1ccco1)N1CCC2(CC1)CN(c1ccccn1)C2 | > 11.4 µM (inactive) | 2.14% (inactive) | inactive | -14.8% (inactive) | > 46 µM (inactive) | inactive | inactive | inactive | 10 µM (active) | 5.94% (inactive) | 3 | 11.7 | inactive |  | 
9 | Cn1cccc1C(=O)N1CCC[C@@]2(CCN(C(c3ccccc3)c3ccccc3)C2)C1 | > 11.4 µM (inactive) | 0.163% (inactive) | 20 µM (active) | 9.39% (inactive) | > 46 µM (inactive) | inactive | inactive |  | inactive | 0.948% (inactive) | 10.5 | 14.1 | inactive |  | 
10 | Cn1cccc1C(=O)N1CCC2(CCN(Cc3nccs3)CC2)CC1 | > 11.4 µM (inactive) | -5.06% (inactive) | inactive | -1.77% (inactive) | > 46 µM (inactive) | inactive | inactive | inactive |  | -0.0655% (inactive) | -3.13 | -0.688 | inactive |  | 
11 | CC(C)CN1CCCC2(CCN(S(=O)(=O)c3ccccc3)CC2)C1 | > 11.4 µM (inactive) | 1.33% (inactive) | inactive | 0.203% (inactive) | > 46 µM (inactive) | inactive | inactive |  | inactive | 2.73% (inactive) | 12.5 | 15.5 | inactive |  | 
12 | Cn1cccc1C(=O)N1CCC2(CCCN(Cc3ccccc3)C2)CC1 | > 11.4 µM (inactive) | -4.68% (inactive) | inactive | -3.12% (inactive) | > 46 µM (inactive) | inactive | inactive |  | inactive | 3.59% (inactive) | 2.52 | 8.85 | inactive |  | 
13 | O=C(Nc1cccc(F)c1)N1CC2(CCN(C(=O)c3cc(C(F)(F)F)cc(C(F)(F)F)c3)CC2)C1 | > 11.4 µM (inactive) | -25.3% (inactive) | inactive | -22% (inactive) | > 46 µM (inactive) | inactive | inactive |  | inactive | 7.3% (inactive) | 16.9 | 27.5 | inactive |  | 
14 | CC(C)CN1CCCC2(CCN(C(=O)c3cccc(F)c3)CC2)C1 | > 11.4 µM (inactive) | -3.93% (inactive) | inactive | -0.516% (inactive) | > 46 µM (inactive) | inactive | inactive |  | inactive | 2.15% (inactive) | 18.6 | 24.2 | inactive |  | 
